Data on 19 compounds can be found in the supplement of paper PMC6089552.

Among all 3,200 compounds or so, about 300 (9.4%) showed activity. Many of the other results were omitted from the sample, so actives are more common in it than they were. A number with no mark means an inactive call.

This assay has as its system A673/TR/shEF. As to the kind of experiment: cell viability (LOESS-normalised, relative to median of negative controls) (log2 ratio); higher = more viable cells (less compound effect), active = hit call of the paper (over 3 MAD below the median). The note with it: treatment time: 72 h. The procedure, abridged:
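A673/TR/shEF Ewing sarcoma cells were plated at 1,500 per well in 384-well plates and cultured with or without doxycycline, added 24 h before compounds, to induce EWS-FLI1 shRNA knockdown. Library compounds at two or more concentrations, alongside DMSO controls, were applied for three days. Cell viability was measured by CellTiter-Glo luminescence on an Envision reader. Readings were LOESS-corrected per plate, divided by the median of negative controls and log2-transformed, and hits were wells lying at least three median absolute deviations from the median of all screened wells.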

[1] abbreviates: 0.25 µM, library screen: screen1, EWS-FLI1 expression: high (no doxycycline).
Setting [2] is: 0.25 µM, library screen: screen1, EWS-FLI1 expression: low (doxycycline-induced shRNA knockdown).
Setting [3] is: 2.5 µM, library screen: screen1, EWS-FLI1 expression: high (no doxycycline).
Setting [4] is: 2.5 µM, library screen: screen1, EWS-FLI1 expression: low (doxycycline-induced shRNA knockdown).
[5] abbreviates: 0.25 µM, library screen: screen2, EWS-FLI1 expression: high (no doxycycline).
Setting [6] is: 0.25 µM, library screen: screen2, EWS-FLI1 expression: low (doxycycline-induced shRNA knockdown).
Setting [7] is: 2.5 µM, library screen: screen2, EWS-FLI1 expression: high (no doxycycline).
[8] abbreviates: 2.5 µM, library screen: screen2, EWS-FLI1 expression: low (doxycycline-induced shRNA knockdown).
Setting [9] is: 0.103 µM, library screen: screen3, EWS-FLI1 expression: high (no doxycycline).
The mark [10] stands for this setting: 0.103 µM, library screen: screen3, EWS-FLI1 expression: low (doxycycline-induced shRNA knockdown).
Where [11] appears, read: 0.308 µM, library screen: screen3, EWS-FLI1 expression: high (no doxycycline).
The mark [12] stands for this setting: 0.308 µM, library screen: screen3, EWS-FLI1 expression: low (doxycycline-induced shRNA knockdown).
The mark [13] stands for this setting: 0.926 µM, library screen: screen3, EWS-FLI1 expression: high (no doxycycline).
[14] abbreviates: 0.926 µM, library screen: screen3, EWS-FLI1 expression: low (doxycycline-induced shRNA knockdown).
Where [15] appears, read: 2.8 µM, library screen: screen3, EWS-FLI1 expression: high (no doxycycline).
[16] abbreviates: 2.8 µM, library screen: screen3, EWS-FLI1 expression: low (doxycycline-induced shRNA knockdown).
The mark [17] stands for this setting: 8.3 µM, library screen: screen3, EWS-FLI1 expression: high (no doxycycline).
Setting [18] is: 8.3 µM, library screen: screen3, EWS-FLI1 expression: low (doxycycline-induced shRNA knockdown).
The mark [19] stands for this setting: 25 µM, library screen: screen3, EWS-FLI1 expression: high (no doxycycline).
[20] abbreviates: 25 µM, library screen: screen3, EWS-FLI1 expression: low (doxycycline-induced shRNA knockdown).

In the case of `Oc1cc(O)cc(/C=C/c2ccccc2)c1`, the “cell viability (log2)” value by setting is: under setting [1], 0.0674; under setting [2], 0.00318; under setting [3], 0.07; under setting [4], 0.0614.
Consider `Oc1cc(O)cc(/C=C/c2ccc(O)c(O)c2)c1`, for which the “cell viability (log2)” value (0.025 µM, library screen: screen1, EWS-FLI1 expression: high (no doxycycline)) was 0.0929; the “cell viability (log2)” value (0.025 µM, library screen: screen1, EWS-FLI1 expression: low (doxycycline-induced shRNA knockdown)) was 0.00184; the “cell viability (log2)” value under setting [1] is 0.117; the “cell viability (log2)” value under setting [2] is 0.0696; the “cell viability (log2)” value under setting [5] is -0.0238; the “cell viability (log2)” value under setting [6] was 0.0864. The “cell viability (log2)” value by setting is: under setting [3], 0.0516; under setting [4], 0.151; under setting [7], 0.187; under setting [8], 0.0106; (25 µM, library screen: screen1, EWS-FLI1 expression: high (no doxycycline)) -0.42 (active); (25 µM, library screen: screen1, EWS-FLI1 expression: low (doxycycline-induced shRNA knockdown)) 0.162.
Take `Oc1ccc(/C=C/c2cc(O)cc(O)c2)cc1`: the “cell viability (log2)” value runs as follows: under setting [9], 0.0131; under setting [10], 0.0367; under setting [1], 0.0839; under setting [2], 0.0347; under setting [5], -1.5 (active); under setting [6], -1.81 (active). The “cell viability (log2)” value is, setting by setting: under setting [11], -0.0479; under setting [12], 0.0776; under setting [13], 0.0102; under setting [14], 0.0306; under setting [3], 0.127; under setting [4], 0.2. Besides, the “cell viability (log2)” value under setting [7] was -2.99 (active); the “cell viability (log2)” value under setting [8] is -3.07 (active); the “cell viability (log2)” value under setting [15] is -0.00513; the “cell viability (log2)” value under setting [16] is 0.017; the “cell viability (log2)” value under setting [17] is -0.0335; the “cell viability (log2)” value under setting [18] was 0.0785. The “cell viability (log2)” value under setting [19] was -0.23 (active) and the “cell viability (log2)” value under setting [20] was 0.0525.
For the compound `COc1cc(/C=C/CO)ccc1O`, the “cell viability (log2)” value was 0.0482 under setting [1], 0.111 under setting [2], 0.0791 under setting [3] and 0.0869 under setting [4].
Taken in the same sequence, the figures for `COc1cc(O)cc(/C=C/c2ccccc2)c1` were 0.0443, 0.0713, 0.167 and 0.125.
For the compound `O=c1cc(O)cc(/C=C/c2ccc(O)c(O)c2)o1`, the “cell viability (log2)” value under setting [5] was 0.159, the “cell viability (log2)” value under setting [6] was 0.05, the “cell viability (log2)” value under setting [7] was 0.0405 and the “cell viability (log2)” value under setting [8] is 0.104.
Take `C=C1CC/C=C(/C)CC[C@@H]2[C@@H]1CC2(C)C`: the “cell viability (log2)” value was 0.102 under setting [1], 0.0257 under setting [2], 0.165 under setting [3] and 0.118 under setting [4].
For `CC1(C)CC[C@]2(C(=O)O)[C@H](O)C[C@]3(C)C(=CC[C@@H]4[C@@]5(C)CC[C@H](O)C(C)(C)[C@@H]5CC[C@]43C)[C@@H]2C1` the same measures were 0.0739, 0.0342, 0.0945 and 0.121.
For `CC1(C)C(=O)CCC2(C)C1CC(O)C1(C)C2CCC2(C)C(c3ccoc3)OC(=O)C3OC321` (configuration not stated) the same measures were 0.0271, -0.0613, 0.1 and -0.017.
On to `NC(N)=NCCSSCCN=C(N)N`, for which the “cell viability (log2)” value is, setting by setting: under setting [5], 0.208; under setting [6], 0.0937; under setting [7], 0.0577; under setting [8], 0.063.
With `O=c1cccc2ccc(O)c(O)c2c1O`, the “cell viability (log2)” value under setting [1] is 0.0319, the “cell viability (log2)” value under setting [2] was -0.0442, the “cell viability (log2)” value under setting [3] is 0.142 and the “cell viability (log2)” value under setting [4] was -0.0155.
`COc1cc(Cc2cnc(N)nc2N)cc(OC)c1OC`: the “cell viability (log2)” value was 0.149 under setting [1]; 0.184 under setting [2]; -0.215 (active) under setting [5]; -0.0762 (active) under setting [6]; 0.204 under setting [3]; 0.321 under setting [4]. For the same compound, the “cell viability (log2)” value under setting [7] was -1.67 (active) and the “cell viability (log2)” value under setting [8] was -2.59 (active).
Take `COc1cc(O)cc(OC)c1OC`: the “cell viability (log2)” value runs as follows: under setting [1], 0.0343; under setting [2], 0.0156; under setting [3], 0.173; under setting [4], 0.0956.
With `COc1ccc(CN2CCN(Cc3cc(OC)c(OC)c(OC)c3)CC2)cc1`, the “cell viability (log2)” value was 0.174 under setting [1], 0.0733 under setting [2], 0.142 under setting [3] and -0.0868 under setting [4].
In the case of `COc1ccc(-c2coc3cc(OC)cc(O)c3c2=O)cc1`, the “cell viability (log2)” value reads like this: under setting [1], 0.0141; under setting [2], 0.0676; under setting [3], 0.102; under setting [4], 0.184.
Consider `COc1cc(CN2CCN(Cc3ccco3)CC2)cc(OC)c1`, for which the “cell viability (log2)” value runs as follows: under setting [1], -0.0146; under setting [2], 0.0935; under setting [3], 0.0118; under setting [4], 0.0977.
`CCCS(=O)(=O)Nc1ccc(F)c(C(=O)c2c[nH]c3ncc(-c4ccc(Cl)cc4)cc23)c1F`: the “cell viability (log2)” value was 0.0151 under setting [9]; 0.0756 under setting [10]; -0.0936 under setting [11]; 0.103 under setting [12]; -0.131 under setting [13]; 0.105 under setting [14]. Moreover, the “cell viability (log2)” value is -0.159 under setting [15]; 0.126 under setting [16]; -0.177 under setting [17]; 0.106 under setting [18]; -0.179 (active) under setting [19]; 0.0931 under setting [20].
Take `COc1c(Cl)c(C)c2c(c1Cl)OC(=O)c1c(C)c(Cl)c(O)c(Cl)c1O2`: the “cell viability (log2)” value is, setting by setting: under setting [1], 0.0361; under setting [2], 0.0285; under setting [3], 0.0998; under setting [4], 0.0885.
Take `CC1CN(S(=O)(=O)c2cccc3cnccc23)CCN1` (configuration not stated): the “cell viability (log2)” value by setting is: under setting [5], 0.246; under setting [6], 0.094; under setting [7], 0.214; under setting [8], 0.111.
